Consider six compounds from PubChem BioAssay.

Test [1] in a line: liver-stage malaria parasite growth inhibition, primary screen, cell-based, HepG2, luciferase luminescence, HepG2 viability (AID 624349).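 Note: 100% = mean of DMSO negative control wells on the same plate.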 Particulars: P. berghei liver stage in HepG2, luciferase luminescence, concentration not given here; parasite load remaining: stronger effect = lower value; viability: measured here: HepG2 viability without parasites.
Test [2] concerns Hepatitis C virus NS3 helicase. As to the kind of experiment: HCV NS3 helicase inhibitors, primary screen, biochemical, fluorescence polarization, LOPAC1280 library (AID 687035; in the data active = inhibition above about 37%). Particulars: Purified HCV NS3 helicase, Cy5-dT15 ssDNA binding fluorescence polarization; stronger effect = higher value; concentration not given here.
Test [3] can be described thus: Cy5 fluorescence quenching or enhancement artefacts, artefact control for HCV NS3 helicase inhibitor project, biochemical, LOPAC1280 (AID 687037; call rule not given here). Particulars: Cy5-DNA-NS3h complex fluorescence interference counterscreen.
Test [4] is described as follows: stimulators of nuclear beta-catenin in C2C12, primary screen, imaging, WNT3A-conditioned medium, mouse C2C12, NPC library (AID 1117326; in the data active = nuclear beta-catenin stimulation mostly above about 4.2%, no sharp cut-off; inactive = mostly below about 10%). Particulars: stronger effect = higher value.
Test [5] is described as follows: stimulators of insulin release from INS-1E, primary screen, cell-based, 5 mM glucose, NPC library (AID 1117329;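 active = compound raises insulin release from rat beta cells at 5 mM glucose, no numeric limit stated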). Particulars: rat INS-1E insulin secretion, at 10 µM, stronger effect = higher value.
Test [6] can be described thus: growth inhibition of GSK3B-pretreated HCT116 cells – cell-based, CellTiter-Glo, 0.2 to 20 µM (AID 1117336;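 active = compounds lowering colon cancer cell viability after pretreatment blocking the GSK3B kinase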). Particulars: HCT116 viability after GSK3B inhibitor, at 20 µM, stronger effect = higher value.
Test [7] can be described thus: inhibition of endothelial tube formation, primary screen, imaging, VEGF stimulated, CD31 staining, tube area, NPC library (AID 1117340;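 active = compound that reduces growth-factor-driven endothelial tube area in a mixed cell culture, no cutoff stated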). Particulars: VEGF-stimulated ADSC/ECFC co-culture, at 10 µM, stronger effect = higher value.
The nature of test [8]: glucagon-like peptide 1 release enhancers, primary assay, NCI-H716 cell line, NPC library (AID 1117341;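 active = compound raises GLP1 secretion from the human gut endocrine cells, with no numeric limit stated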). Particulars: NCI-H716 cells, at 10 µM, stronger effect = higher value.
Test [9] can be described thus: HCT116 colon cancer cell growth inhibition, primary screen, CellTiter-Glo luminescence, NPC library (AID 1117342;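 active = compounds that lower survival of HCT116 colon cancer cells in the luminescence readout, no numeric limit stated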). Particulars: at 20 µM (top of the series).
The nature of test [10]: CellTiter-Glo luminescent readout of SW480 viability loss, NPC library primary (AID 1117343;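 active = compounds that lower viability of the colon cancer cells in the luminescence readout, with no numeric limit stated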). Particulars: CellTiter-Glo luminescence; at 20 µM (top of the series).
Test [11] is described as follows: decreased DLD-1 cellular survival, CellTiter-Glo luminescent readout, NPC compound collection, primary HTS (AID 1117346;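 active = compounds that lower survival of DLD-1 colon cancer cells in the luminescence readout, no cutoff given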). Particulars: DLD-1 viability, CellTiter-Glo luminescence; at 20 µM (top of the series).
The target in test [12] is 6-phosphogluconate dehydrogenase, decarboxylating (Homo sapiens) (UniProt P52209). As to the kind of experiment: 6PGD enzyme inhibitors, primary screen, biochemical, human, recombinant enzyme, NADPH absorbance (AID 1159550;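 active = at least 20% inhibition of 6-phosphogluconate dehydrogenase activity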). Particulars: recombinant 6PGD, NADPH absorbance 341 nm; at 10 µM; stronger effect = higher value.
6-phosphogluconate dehydrogenase, decarboxylating (Homo sapiens), sequence (P52209 whole entry, looked up): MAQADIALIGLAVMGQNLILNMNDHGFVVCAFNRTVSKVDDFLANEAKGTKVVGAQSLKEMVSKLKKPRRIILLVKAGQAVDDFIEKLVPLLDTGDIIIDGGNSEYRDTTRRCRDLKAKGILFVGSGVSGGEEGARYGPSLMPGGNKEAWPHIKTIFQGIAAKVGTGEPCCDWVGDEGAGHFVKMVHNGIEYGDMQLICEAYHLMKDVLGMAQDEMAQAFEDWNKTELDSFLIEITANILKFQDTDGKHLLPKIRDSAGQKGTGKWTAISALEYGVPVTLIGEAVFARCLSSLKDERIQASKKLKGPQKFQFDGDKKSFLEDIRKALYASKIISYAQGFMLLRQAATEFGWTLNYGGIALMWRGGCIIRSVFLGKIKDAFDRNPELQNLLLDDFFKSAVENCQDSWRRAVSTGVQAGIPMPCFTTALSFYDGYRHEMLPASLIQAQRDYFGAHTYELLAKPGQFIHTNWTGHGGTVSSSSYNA

Where “and” joins values, the source holds several entries; their conditions need not be identical. Equal values may be shown once. Calls of active or inactive are those of the source. Cut-off read from the data, not from the text of the source, unless noted: active = parasite load remaining mostly below about 12% (no sharp cut-off); inactive = mostly above about 10%.

With `Clc1ccc(C(c2ccccc2Cl)C(Cl)Cl)cc1` (stereo not given), the parasite load remaining in [1] was 2.27% (inactive). Also, in test [1], the viability came out at 80.1%. The inhibition was -4% (inactive) in test [2] and 5.07% (inactive) in test [12]. Besides, in test [3], the fluorescence ratio (interference) is 0.9 (inactive). The nuclear beta-catenin stimulation in test [4] (at 10 µM) was 4.5% (inactive); in test [4] (stimulation, at 2 µM) it was 0.2%. Also, in test [5], the insulin secretion stimulation is 1.4% (inactive). Besides, the viability decrease in test [6] was 46.6% (inactive). In [7], the tube area decrease was 6.6% (inactive). Also, in test [8], the GLP1 secretion stimulation was 15.5% (inactive). In [9], the inhibition of viability was 88.6% (active). Besides, the viability decrease (inhibition) is 84.4% (active) in [10] and 99.5% (active) in [11].

In the case of `Cc1nnc(SCC2=C(C(=O)O)N3C(=O)[C@@H](NC(=O)Cn4cnnn4)[C@H]3SC2)s1`, the parasite load remaining in test [1] was 82.1% (inactive) and 85.3% (inactive) and 68.8% (inactive). The viability in [1] is 98.8% and 78.7% and 99.1%. In addition, the inhibition in test [2] was -3% (inactive); in test [12], 1.44% (inactive). In addition, the fluorescence ratio (interference) in test [3] is 0.9 (inactive). For the same compound, the nuclear beta-catenin stimulation in [4] (at 10 µM) is 0.1% (inactive); in test [4] (stimulation, at 2 µM), 0.2%. In addition, the insulin secretion stimulation in [5] was -1.7% (inactive). In addition, the viability decrease in [6] is 3.2% (inactive). Moreover, the tube area decrease in test [7] was 10.5% (inactive). Further, the GLP1 secretion stimulation in test [8] was 2.7% (inactive). Besides, the inhibition of viability in test [9] is 1.2% (inactive). For the same compound, the viability decrease (inhibition) in test [10] was 4.8% (inactive); in test [11], -22.3% (inactive).

`O=C1NCC2(CCN(CCc3ccccc3)CC2)O1`: the inhibition in test [2] was -3% (inactive); in test [12] it was 13.7% (inactive). The fluorescence ratio (interference) in test [3] was 1 (inactive). In addition, the nuclear beta-catenin stimulation is 0.4% (inactive) in test [4] (at 10 µM) and 1.5% in [4] (stimulation, at 2 µM). For the same compound, the insulin secretion stimulation in test [5] is -0.9% (inactive). Also, the viability decrease in test [6] was 1.6% (inactive). Moreover, the tube area decrease in [7] is 18.6% (inactive). Moreover, the GLP1 secretion stimulation in [8] was 0% (inactive). Further, in test [9], the inhibition of viability was 8.9% (inactive). Besides, the viability decrease (inhibition) in test [10] was 48% (inactive); in test [11], -32.8% (inactive).

Regarding `COc1ccc(CCN(C)CCCC(C#N)(c2ccc(OC)c(OC)c2)C(C)C)cc1OC` (stereo not given), the inhibition is -3% (inactive) in test [2] and 10.8% (inactive) in test [12]. In test [3], the fluorescence ratio (interference) was 1 (inactive). Moreover, the nuclear beta-catenin stimulation is 0.2% (inactive) in test [4] (at 10 µM) and 0.5% in test [4] (stimulation, at 2 µM). Further, the insulin secretion stimulation in [5] is 6.3% (inactive). For the same compound, the viability decrease in test [6] is -4.2% (inactive). Besides, the tube area decrease in test [7] was -13.1% (inactive). Further, in test [8], the GLP1 secretion stimulation is -4% (inactive). For the same compound, the inhibition of viability in test [9] was 27.3% (inactive). For the same compound, the values for the viability decrease (inhibition) in [10] and in test [11] were 20.2% (inactive) and -13.8% (inactive), respectively.

In the case of `Cc1nc2sccn2c(=O)c1CCN1CCC(=C(c2ccc(F)cc2)c2ccc(F)cc2)CC1`, the parasite load remaining in test [1] was 16.8% (inactive). The viability in test [1] worked out at 91.8%. For the same compound, the inhibition in test [2] was 0% (inactive); in test [12] it was 13.5% (inactive). Further, the fluorescence ratio (interference) in [3] is 0.9 (inactive). The nuclear beta-catenin stimulation was 13.4% (inactive) in test [4] (at 10 µM) and 4.3% in test [4] (stimulation, at 2 µM). Moreover, in [5], the insulin secretion stimulation was 2% (inactive). Moreover, the viability decrease in [6] was 86.2% (active). For the same compound, the tube area decrease in test [7] was 28.7% (inactive). The GLP1 secretion stimulation in test [8] is 10.9% (inactive). Also, the inhibition of viability in [9] is 90.6% (active). The viability decrease (inhibition) is 133% (active) in test [10] and 105% (active) in [11].

With `C=CCc1ccccc1OCC(O)CNC(C)C` (stereo not given), the parasite load remaining in test [1] was 48.8% (inactive) and 53.9% (inactive) and 74.6% (inactive). Further, in test [1], the viability is 101% and 91.5% and 140%. Besides, the inhibition in [2] was -4% (inactive); in test [12], -12.3% (inactive). In addition, in test [3], the fluorescence ratio (interference) was 1 (inactive). The nuclear beta-catenin stimulation in test [4] (at 10 µM) was 0.1% (inactive); in test [4] (stimulation, at 2 µM) it was -0.5%. Moreover, the insulin secretion stimulation in [5] was 2.2% (inactive). Also, the viability decrease in [6] was -6.8% (inactive). For the same compound, the tube area decrease in test [7] is -1.1% (inactive). Moreover, the GLP1 secretion stimulation in test [8] is 1.4% (inactive). Also, in test [9], the inhibition of viability is 34.3% (inactive). Besides, the viability decrease (inhibition) was 27.3% (inactive) in test [10] and 12% (inactive) in test [11].
